TROY signal inh – TROY signaling inhibition | inhibition, % at 10 µM | Q293 LMP1-TROYcd NF-kB luciferase reporter, 4 h | 360,000 compounds, 0.98% hits;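 active = compounds whose plate-normalised and pattern-corrected inhibition of the luciferase reporter signal at the single screening dose is 50% or more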
LGR2 antag – inhibitors of bursicon-induced Drosophila LGR2 receptor cAMP signaling; inhibition, % at 9.99 µM; 380,000 compounds, 0.35% hits; HEK293 LGR2, CRE-luciferase, bursicon-stimulated, 4 h;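 active = drop in luminescence signal, shown as inhibition above about 50% in the replicate tests, limit read from the data, passing the limit was not always enough; inconclusive = probably only some replicates passing the limit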;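 also: agonist challenge used bursicon conditioned medium at about half maximal strength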
TRPM1 prom inh – reduces MITF-dependent TRPM1 promoter luciferase signal | AID 488899 | SK-MEL-5 TRPM1 promoter luciferase, 24 h | 330,000 compounds, 0.83% hits | inhibition, % at 12.5 µM;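 active = mean inhibition across replicates of 60% or more, whatever share of single replicates reaches that level; inconclusive = some that reach 60%, reason not given; inactive = mean inhibition across replicates below 60%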
TWEAK Fn14 block – TWEAK-Fn14 signaling inhibition; TWEAK-stimulated Fn14 reporter cells, luciferase luminescence, 8 h; inhibition, % at 10 µM; 360,000 compounds, 2% hits; in the data active = inhibition above about 50%
MITF act – increases MITF-driven TRPM1 promoter luciferase signal; 300,000 compounds, 0.75% hits; AID 588334; SK-MEL-5 TRPM1-promoter luciferase, 24 h; % of positive control, neutral wells = 0; activation, % at 12.5 µM;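 active = mean activation of at least 80% with every replicate also reaching 80%; inconclusive = mean reaches 80% but some replicate falls short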
EBV LMP1 NFkB – inhibitors of Epstein-Barr LMP1-induced NF-kappaB reporter | inhibition, % at 12.5 µM | LMP1-induced NF-kappaB luciferase reporter cells, luminescence | 350,000 compounds, 0.69% hits; in the data active = inhibition above about 41%; inconclusive = no clear call, values can overlap the other calls
Large screens that a line does not name were inactive. A selection: hits, their analogues and other compounds. The true share with any hit is near 3%.

CCCC#Cc1cnc2c(c1)C(=O)N([C@H](C)CO)C[C@H](C)[C@@H](CN(C)C(=O)c1ccccc1)O2	none (no result: TROY signal inh, TRPM1 prom inh, TWEAK Fn14 block, MITF act, EBV LMP1 NFkB)
CC(=O)N1CC[C@@H]2[C@H]1c1cc(C#Cc3cccnc3)ccc1N[C@@H]2CO	none (no result: TROY signal inh, TRPM1 prom inh, TWEAK Fn14 block, MITF act, EBV LMP1 NFkB)
CCS(=O)(=O)c1ncc(Cl)c(C(=O)Nc2ccc(C)cc2)n1	TROY signal inh 67, TRPM1 prom inh 70, TWEAK Fn14 block 90 (no result: MITF act)
CC(C)(C)n1nc(-c2ccc(Cl)cc2)c2c(N)ncnc21	EBV LMP1 NFkB 42 (no result: LGR2 antag)
COc1ccc(C2(C(=O)Nc3ccccc3)CCOCC2)cc1	TWEAK Fn14 block 67
C[C@H](CO)N1C[C@H](C)[C@@H](CN(C)C(=O)c2cccc(F)c2)Oc2ncc(C3=CCCCC3)cc2C1=O	none (no result: TROY signal inh, TRPM1 prom inh, TWEAK Fn14 block, MITF act, EBV LMP1 NFkB)
CCS(=O)(=O)N1[C@@H](CO)[C@@H](c2ccccc2)C12CN(C(=O)C1CC1)C2	none (no result: TROY signal inh, TRPM1 prom inh, TWEAK Fn14 block, MITF act, EBV LMP1 NFkB)
CCOC(=O)Cc1csc(NC(=O)CSc2ncnc3c2cnn3-c2ccc(OC)cc2)n1	TWEAK Fn14 block 61 (no result: LGR2 antag)
CCS(=O)(=O)Nc1ccc2c(c1)C(=O)N(C)[C@@H]1CC[C@H](CC(=O)NCCOC)O[C@@H]1CO2	none (no result: TROY signal inh, TRPM1 prom inh, TWEAK Fn14 block, MITF act, EBV LMP1 NFkB)
Oc1ccc(C[C@H]2CN([C@@H](Cc3cccc(O)c3)CN3CCC[C@@H]3CN3C(=S)NC[C@@H]3Cc3ccccc3)C(=S)N2CC2CCCCC2)cc1	TWEAK Fn14 block 55 (no result: TRPM1 prom inh, MITF act, EBV LMP1 NFkB)
Cc1nc2ccccc2n1/N=C/c1ccc([N+](=O)[O-])o1	none
CN1CCN(C2=C(Cl)C(=O)c3ccccc3C2=O)CC1	LGR2 antag 72, TRPM1 prom inh 100
COc1cccc(NC(=O)COC(=O)c2c(F)cccc2F)c1	none
CN(C)c1ccc(/C=N/Nc2nc3ccccc3o2)cc1	TROY signal inh 53, LGR2 antag 67, TWEAK Fn14 block 81
O=C(NCc1ccco1)c1ccc(C(F)(F)F)cc1	none
CN1C(=O)c2cc(NC(=O)NC3CCCC3)ccc2OC[C@H]2O[C@H](CC(=O)NCC3CC3)CC[C@@H]21	none (no result: TROY signal inh, TRPM1 prom inh, TWEAK Fn14 block, MITF act, EBV LMP1 NFkB)
CCn1c(Oc2ccccc2F)nc2c1c(=O)n(C)c(=O)n2C	TWEAK Fn14 block 73
Cc1noc(C)c1NC(=O)N(C)C[C@@H]1OCCCC[C@H](C)Oc2ccc(NC(=O)NC(C)C)cc2C(=O)N([C@@H](C)CO)C[C@@H]1C	none (no result: TROY signal inh, TRPM1 prom inh, TWEAK Fn14 block, MITF act, EBV LMP1 NFkB)
O=C1CCN(CCc2ccccc2)CCN1[C@H](CSc1ccc(Br)cc1)c1ccccc1	none
COc1ccc(CC(C(=O)Nc2cccc(F)c2)c2nn[nH]n2)c(OC)c1 (stereo unspecified)	TROY signal inh 65.5, TWEAK Fn14 block 51.5 (no result: LGR2 antag, MITF act)
O=C(O)CCC(=O)Nc1nnc(C(F)(F)F)s1	none (no result: LGR2 antag)
CCOc1ccc(S(=O)(=O)Nc2cc(SCC(=O)O)c(O)c3ccccc23)cc1	TROY signal inh 54.5 (no result: MITF act)
COCCn1c(SCC(=O)c2ccc3c(c2)OCCO3)nnc1-c1ccoc1C	none (no result: LGR2 antag)
Cc1ccc(S(=O)(=O)Nc2ccc3c(c2)C(=O)N([C@@H](C)CO)C[C@H](C)[C@H](CN(C)C(=O)CCC(F)(F)F)OCCCC[C@@H](C)O3)cc1	none (no result: TROY signal inh, TRPM1 prom inh, TWEAK Fn14 block, MITF act, EBV LMP1 NFkB)
O=C(C=Cc1ccc2c(c1)OCO2)c1ccccc1	none
CCC(=O)N1C[C@@H](C)[C@@H](OC)CN(C)C(=O)c2cc(NS(C)(=O)=O)ccc2OC[C@H]1C	none (no result: TROY signal inh, TRPM1 prom inh, TWEAK Fn14 block, MITF act, EBV LMP1 NFkB)
COc1ccc(C(=O)NC(=O)Nc2cc(C)ccn2)cc1	TROY signal inh 79, LGR2 antag 74, TRPM1 prom inh 70, TWEAK Fn14 block 97, EBV LMP1 NFkB 68
Cc1ccc(-c2nc3ccccc3[nH]2)cc1NC(=S)NC(=O)c1ccccc1Br	TWEAK Fn14 block 66.7 (no result: LGR2 antag)
O=C(CSc1nnc(C2CCCCC2)o1)Nc1ccccc1Cl	MITF act 109.5
FC(F)(F)c1nc(N2CCCC2)ncc1-c1nnnn1-c1ccccc1	TWEAK Fn14 block 51 (no result: LGR2 antag)
C[C@H]1CN([C@@H](C)CO)C(=O)c2cccc(NC(=O)CCCCCC(=O)Nc3ccccc3N)c2O[C@H]1CN(C)C(=O)NC1CCCCC1	none (no result: TROY signal inh, TRPM1 prom inh, TWEAK Fn14 block, MITF act, EBV LMP1 NFkB)
CN1C(=O)C(CC(=O)NC2CCCCC2)SC1=Nc1ccccc1 (stereo unspecified)	EBV LMP1 NFkB 64
O=S(=O)(c1cccc(NC(=S)N2CCN(c3ccccc3F)CC2)c1)C(F)F	TWEAK Fn14 block 51
Cc1cc(C)c2nc3sc(C(=O)N4CCOCC4)c(N)c3cc2c1	EBV LMP1 NFkB 51
O=[N+]([O-])c1ccc(/C=N/n2c(CO)nc3ccccc32)s1	TRPM1 prom inh 72.0

Source: PubChem (several laboratories)
